High-throughput results (PubChem BioAssay)
Sampled rows, rich in hits. Any-hit rate of the full collection: about 6.1%.
D3 antag: blocks the human D3 dopamine receptor; D3R cells, DiscoveRx beta-arrestin luminescence, antagonist mode; stronger effect = lower value; max response, negative = inhibition, %; actives 2.5% (n = 360,000); AID 652054; in the data active means max response below about -50%; inconclusive means no clear call, values can overlap the other calls; further: on the % scale 0 is the no-effect control and ±100 the full control effect
Target sequence (P35462 whole entry, looked up): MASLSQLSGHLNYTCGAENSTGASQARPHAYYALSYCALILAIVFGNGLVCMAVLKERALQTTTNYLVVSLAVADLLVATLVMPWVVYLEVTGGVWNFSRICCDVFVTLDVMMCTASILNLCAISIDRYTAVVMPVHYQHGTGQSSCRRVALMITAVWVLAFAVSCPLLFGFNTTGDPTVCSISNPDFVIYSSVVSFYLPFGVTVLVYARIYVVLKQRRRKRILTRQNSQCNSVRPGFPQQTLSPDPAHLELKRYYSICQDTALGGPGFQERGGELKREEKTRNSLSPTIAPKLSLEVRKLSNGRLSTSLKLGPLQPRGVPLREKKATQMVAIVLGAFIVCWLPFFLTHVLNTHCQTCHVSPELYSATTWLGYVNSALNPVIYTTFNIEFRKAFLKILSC
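Cells expressing the human receptor were seeded at 1500 cells/well, incubated overnight at 37 degrees C in 5% CO2, then exposed to library compounds with dopamine controls for 90 minutes at 37 degrees C before luminescent detection.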
D1 PAM: enhances dopamine response at the human D1 receptor; HEK293 TREx D1 cells, calcium flux, dopamine EC20 potentiation; potentiation, % at 10 µM; actives 0.036% (n = 360,000); AID 504651; in the data active means potentiation above about 30%; further: 0% is about no effect
D1 agonist: agonists of human D1 dopamine receptor; HEK293 T-REx D1 cells, calcium flux, agonist mode; P21728; actives 1% (n = 360,000); activation, % at 2 µM; in the data active means activation above about 30%; further: 0% is about no effect
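Inducible HEK293 T-REx D1 cells, force-coupled to calcium signalling, were plated at 4000 cells/well with tetracycline and held overnight at 30 C. After no-wash calcium dye loading, compound-evoked calcium rise over 180 s flagged agonists.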
ERG Ets-DNA blk: blocks human ERG Ets domain binding to DNA. P11308. fluorescence polarization, His-ERG Ets domain / labelled DNA. Potency, µM (highest dose often 76.9 µM), for the others: at the highest dose FP activity, negative = inhibition, actives largely listed as inhibitors. actives 0.028% (n = 370,000); active means well fitted inhibition curve with a large enough effect in the polarisation, with a control signal flat; inconclusive means small, poorly fitted or top-dose-only effect, or effect the other way, or a change in a side signal; inactive means no such curve, though single readings can be large or run the other way; the % refers to the polarisation;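 further: polarization taken with two DNA probes labelled with fluorescein and Texas red; potency means the concentration at half of the fitted maximal effect; % of control where 0% means no effect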
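His-tagged ERG Ets domain (1 uM in the protein solution; 300mM KCl, 50mM Tris-HCl, 1mM EDTA, 1mM DTT, pH 7.5) received compound, then a probe mix of 5 nM fluorescein-DNA and 100nM Texas-615-DNA. Fluorescence polarization was read for both dyes.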
DRD3 agonist: activates the human D3 dopamine receptor. actives 0.58% (n = 410,000). D3R DiscoveRx beta-arrestin cells, luminescence, 90 min. max activation, %. AID 652048. P35462; in the data active means max activation above about 30%; further: 0% is about no effect
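Agonist mode: compounds and dopamine controls were applied to plated cells for 90 min at 37 degrees C after an overnight attachment at 1500 cells/well. Luminescent read-out followed 30 - 60 minutes at room temperature with DiscoveRx detection reagent.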
D1 antagonist: human D1 dopamine receptor antagonism. HEK293 TREx D1 cells, calcium flux, dopamine EC80; stronger effect = lower value. activity change, negative = inhibition, % at 10 µM. actives 3.2% (n = 360,000); in the data active means activity change below about -30%; further: on the % scale 0 is the no-effect control and ±100 the full control effect
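Calcium flux readout: force-coupled, inducible Hek293 Trex D1 line, cells induced overnight at 30 C with tetracycline, dye-loaded 30–90 min at RT. Antagonism scored against EC80 dopamine challenge given 180 s after compound.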
An asterisk follows results filed as active; ? = inconclusive; . = not tested or not shown.

SMILES	D3 antag	D1 PAM	D1 agonist	ERG Ets-DNA blk	DRD3 agonist	D1 antagonist
C=CCSc1nnc(N2C(=O)C(O)=C(C(=O)c3ccco3)C2c2ccccc2F)s1 (stereo not given)	-25	-2	27	8%	-5	15
Cn1cccc1/C=C1\Cc2ccccc2C1=O	26	1	4	5%	4	7
COCCn1c(=O)[nH]c2cc(C(=O)N3CCN(c4cc(C)ccc4C)CC3)ccc2c1=O	9	.	2	5%	3	5
CCc1cc(S(=O)(=O)O)c2cc(C(C)C)cccc1-2	.	.	.	.	-18	.
O=C(Nc1nnc(-c2ccc3c(c2)CCCC3)o1)c1ccc(Cl)cc1Cl	7	4	36*	1%	-10	-5
CN(C)S(=O)(=O)N1CCC(Oc2cccc(C(=O)NC3CCCCCC3)c2)CC1	1	-7	14	-3%	1	-32*
CC(C)(CC(=O)NCc1ccc(Cl)cc1Cl)CC1=NS(=O)(=O)c2ccccc2N1	.	-5	21	1%	1	-51*
CN1CCN(c2ccc(Cl)cc2NC(=O)c2cccc(S(=O)(=O)N(C)C)c2)CC1	14	0	41*	.	6	-4
COCc1cc(=O)c2ccccc2o1	0	.	.	1%	-1	.
COc1ccc(N(CC(=O)N/N=C/c2cccnc2)S(=O)(=O)c2ccccc2)c(OC)c1	0	-13	5	-13%	-7	-15
CCCn1c(C(C)Nc2nc(-c3ccc(C)cc3)cs2)nc2ccccc21 (stereo not given)	5	7	1	-2%	-15	3
COc1ccc(CCC(C)Nc2ccccc2F)cc1 (stereo not given)	-10	-3	0	2%	-4	-11
CN(CC(=O)NC1CCCc2ccccc21)C1CCCCC1 (stereo not given)	-51*	-2	2	-9%	-12	-2
O=[N+]([O-])c1ccc(Sc2n[nH]c(-c3ccccc3)n2)nc1	0	-1	1	0%	-7	0
Cc1ccc(N=C2NC(=O)/C(=C\c3ccco3)S2)cc1	9	-6	0	2%	2	14
C[C@@H]1CN([C@H](C)CO)C(=O)c2cc(Br)cnc2O[C@@H]1CN(C)Cc1ccc(F)cc1	-14	.	.	.	-6	.
O=C(CSCc1ccccc1)N1CCN(c2ccc(F)cc2)CC1	-19	-5	8	.	-22	-11
COc1cc2[nH]c(=S)nc(NC3CCCC3)c2cc1OC	.	-7	4	.	.	-26
O=C(CN1CCOCC1)N/N=C/C=C/c1ccccc1	-3	-4	3	4%	2	12
O=C(CCSc1ccc(Cl)c(Cl)c1)NC12CC3CC(CC(C3)C1)C2	-19	-5	41*	-7%	-5	-4
COc1ccc(F)cc1-c1cc(C(=O)NCc2ccccc2)[nH]n1	-4	.	.	.	-16	.
CC(C)COc1ccc(C(=O)N2CCN(CCc3ccccn3)CC2)cc1	.	-1	-2	0%	-12	3
O=C(CSc1cccc[n+]1[O-])N1CCCc2ccccc21	-17	-7	3	-26%	-1	13
COc1c(C)cc(Br)cc1C(=O)Nc1ccc(S(N)(=O)=O)cc1	9	-6	1	8%	1	-61*
CCc1cccc(NC(=O)CCCSc2nc3ccccc3[nH]2)c1	3	-6	13	-1%	4	-36*
SMILES	D3 antag	D1 PAM	D1 agonist	ERG Ets-DNA blk	DRD3 agonist	D1 antagonist
COc1ccc(NC(=O)C(C)Oc2ccc(/C(C)=N\O)cc2)cc1 (stereo not given)	18	-2	51*	5%	3	-1
CCCCCC[n+]1c(-c2ccccc2)csc1Nc1ccccc1	-5	1	1	-2%	-11	-82*
COc1cc2[nH]cc(C(=O)NCCc3ccccc3)c(=O)c2cc1OC	16	-8	0	-2%	11	-32*
COc1ccc(C(=O)COC(=O)C(C(C)C)N2C(=O)C3C4C=CC(C4)C3C2=O)cc1 (stereo not given)	-7	2	3	0%	-7	-59*
CCOC(=O)c1ccccc1NC(=O)CN1CCC(n2nnc3cc(F)ccc32)CC1	28	.	.	-5%	2	.
CCOc1cc(C2C(C(=O)c3ccccc3)=C(C(=O)OC)Nc3nnnn32)ccc1O (stereo not given)	-55*	0	2	-3%	1	-9
CCOC(=O)CCSc1nc2c(c(C(F)(F)F)c1C#N)CCC2	?	4	-1	11%	-1	-38*
Cc1cccc(N(CC(=O)NCCSCc2ccccc2)S(=O)(=O)c2ccccc2)c1C	.	0	30*	0%	1	0
O=C(NCc1ccncc1)c1nc(-c2cccs2)no1	-2	2	8	6%	-1	-12
COc1ccc(-c2nc3c(c(SCC(=O)N(C)c4ccccc4)n2)Cc2cc(C)ccc2O3)cc1	.	0	2	-1%	-1	-21
Clc1ccccc1CN1CCN(CCCc2ccccc2)CC1	-79*	-8	3	-6%	-20	-19
Cc1cc(C)c2c(N)c(C(=O)Nc3cccc(C)c3C)sc2n1	-7	0	1	-2%	92*	-31*
Cc1c(C(=O)NC2CCN(Cc3ccccc3)C2)oc2ccc(Br)cc12 (stereo not given)	-59*	-7	4	2%	-20	14
Cc1cc(C=O)c(C)n1-c1ccc(Oc2ccc([N+](=O)[O-])cn2)cc1	-5	-3	22	-2%	0	-53*
CN(C)CCC(=O)NCC1OCCc2ccccc21 (stereo not given)	-1	-5	1	6%	7	-34*
Cc1cc(C)cc(NC(=O)CN2CCc3ccccc3C2)c1	-67*	-2	2	-8%	0	28
O=C(Cn1nnc(-c2ccccc2)n1)N=Nc1c(O)[nH]c2ccccc12	15	-6	1	-21%	0	-18
C=C1CCC[C@]2(C)C[C@H]3OC(=O)C(CNC(C)CCCC(C)C)[C@H]3CC12 (stereo not given in full)	-30	-7	15	7%	-25	17
CCOc1ccc(NC(=O)CSC2=Nc3ccccc3C3=NC(CCC(=O)NCc4ccccc4)C(=O)N23)cc1 (stereo not given)	.	-1	-1	0%	-7	3
O=C1CC(c2ccc(Cl)cc2)CC(O)=C1C=NCCN1CCNCC1 (stereo not given)	.	4	2	.	.	5
